Results: PubChem BioAssay AID2751 (The Scripps Research Institute Molecular Screening Center, 2010)
Hit rate of the full screen: of about 320,000 compounds, about 2,200 (0.69%) were called active. No stated cut-off is given here; in the data, active means inhibition above about 43%; inactive means the rest. The entries come from a sample that favours actives as a whole.

Target: Prolyl endopeptidase-like (Homo sapiens) (UniProt Q4J6C6)
Assay: human PREPL activity-probe blockers – biochemical, fluorescence polarization, primary screen (AID 2751);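 further: 0% = enzyme with DMSO and 100% = wells lacking enzyme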
Conditions: recombinant PREPL, fluorescence polarization activity-based probe; at 5.96 µM; active compounds read high

Sequence of Prolyl endopeptidase-like (Homo sapiens) (Q4J6C6 whole entry, looked up): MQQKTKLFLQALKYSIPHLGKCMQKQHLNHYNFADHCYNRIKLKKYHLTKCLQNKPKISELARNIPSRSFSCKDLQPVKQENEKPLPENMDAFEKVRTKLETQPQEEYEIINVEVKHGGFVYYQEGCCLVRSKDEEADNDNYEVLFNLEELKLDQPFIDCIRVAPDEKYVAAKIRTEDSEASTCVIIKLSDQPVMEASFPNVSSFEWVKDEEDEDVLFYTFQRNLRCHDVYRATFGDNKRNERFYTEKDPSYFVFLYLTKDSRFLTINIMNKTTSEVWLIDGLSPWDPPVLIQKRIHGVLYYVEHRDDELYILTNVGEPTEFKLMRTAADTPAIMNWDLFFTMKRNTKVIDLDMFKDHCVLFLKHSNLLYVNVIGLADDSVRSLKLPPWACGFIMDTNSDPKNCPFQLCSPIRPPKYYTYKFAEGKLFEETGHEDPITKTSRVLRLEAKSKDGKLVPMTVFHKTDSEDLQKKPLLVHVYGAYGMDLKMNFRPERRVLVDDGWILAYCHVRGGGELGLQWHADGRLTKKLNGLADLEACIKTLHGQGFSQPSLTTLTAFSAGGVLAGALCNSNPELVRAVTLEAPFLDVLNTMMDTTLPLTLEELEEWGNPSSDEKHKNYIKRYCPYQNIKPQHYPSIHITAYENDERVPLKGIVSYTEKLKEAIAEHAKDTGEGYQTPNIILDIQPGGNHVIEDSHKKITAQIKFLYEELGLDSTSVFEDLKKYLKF

**Q.** How did the inhibition turn out when `CCOc1cccc(=NC2CCCCC2)c2c(C)[nH]c(C)c12` was run?
**A.** The inhibition was 52.1% (active).

**Q.** For `O=C(NCC(c1cccnc1)N1CCN(c2ccccc2)CC1)Oc1ccccc1` (stereo not given), which inhibition is on record?
**A.** Its inhibition is 46.3% (active).

**Q.** For `COc1ccccc1N1CCN(C(CNC(=O)Oc2ccccc2)c2cccnc2)CC1` (stereo not given), which inhibition is on record?
**A.** Its inhibition is 1.24% (inactive).

**Q.** For `Cc1nc2ccccn2c1P(=S)(N1CCCCC1)N1CCCCC1`, which inhibition is on record?
**A.** The inhibition was -7.5% (inactive).

**Q.** `O=C(N/N=C/c1c(O)n(C2CC2)c(=S)[nH]c1=O)c1ccccc1Cl` was tested. Which inhibition did it give?
**A.** The inhibition was -3.24% (inactive).

**Q.** With `COC(=O)C(c1ccccc1)N1CCCCCC1` (stereo not given) as the molecule, how does the inhibition read?
**A.** The inhibition was 1.34% (inactive).

**Q.** How did the inhibition turn out when `N[C@@H](Cc1c[nH]c2ccccc12)c1nnc(SCc2c(F)cccc2Cl)o1` was run?
**A.** Its inhibition is 2.17% (inactive).

**Q.** `COc1ccc2[nH]c3c(c2c1)CCN[C@H]3C` was tested. Which inhibition did it give?
**A.** The inhibition was 48.8% (active).

**Q.** With `CCN(CC)C(=O)c1ccc(NC(=O)c2cc(-n3cnnc3)ccc2Cl)cc1` as the molecule, how does the inhibition read?
**A.** Its inhibition is 15.1% (inactive).

**Q.** With `O=C(O)C1CSC(c2cccnc2)N1` (stereo not given) as the molecule, how does the inhibition read?
**A.** Its inhibition is 3.28% (inactive).

**Q.** `COC(=O)N(c1ccc(OC)cc1)P1(=S)OCCC(C)O1` (stereo not given) was tested. Which inhibition did it give?
**A.** Its inhibition is 8.63% (inactive).

**Q.** Which inhibition does the source give for `Cn1c(O)c(C=NCCCC(=O)O)c(=O)n(C)c1=O` here?
**A.** The inhibition was -8.04% (inactive).

**Q.** `COc1ccc(C2NCc3ccc4c(c3-n3cccc32)OCO4)cc1OC` (stereo not given) was tested. Which inhibition did it give?
**A.** Its inhibition is -15.2% (inactive).

**Q.** How did the inhibition turn out when `CCOc1ccc(-c2cc(C)[n+](CCN(CC)CC)c(-c3ccc(OCC)cc3)c2)cc1` was run?
**A.** The inhibition was 10.9% (inactive).

**Q.** `Cc1c(Oc2cc(NN3CCCCC3)c([N+](=O)[O-])cc2[N+](=O)[O-])cccc1[N+](=O)[O-]` was tested. Which inhibition did it give?
**A.** The inhibition was 4.76% (inactive).
